Drawing on the supplement of paper PMC9177965, this text covers cell viability activity for 40 molecules.

For the experiment, the system named is HT29 RNF43 G659fs (RNF43 659mut, CRISPR-edited). Description: cell viability activity relative to DMSO (negative = inhibition); higher = more viable cells (less growth inhibition). The conditions noted are these: 5 µM; 96 h. The protocol:
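Broad Repurposing Library primary screen at a single dose of 5 uM. HT29 sg-Ctrl and HT29 RNF43 G659fs CRISPR-edited isogenic cells were seeded at 2500 cells/well in 384-well plates in duplicate and treated for 96 h. Viability was read by CellTiter-Glo and reported as % activity relative to DMSO, with MG132 as the positive control (negative = growth inhibition).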
`CC(C)[C@H](C(=O)Nc1ccc(C(=O)NO)cc1)c1ccccc1`: the cell viability activity is -95%.

`C[C@@H](CN1CC(=O)NC(=O)C1)N1CC(=O)NC(=O)C1`: the cell viability activity is -48.1%.

Consider `C=CCc1cccc(/C=N/NC(=O)CN2CCN(Cc3ccccc3)CC2)c1O`, for which the cell viability activity is -71.9%.

Consider `CN(C)CCCCC(=O)Nc1ccc(NC(=S)NC(=O)c2ccc(C(C)(C)C)cc2)cc1`, for which the cell viability activity is -85.9%.

In the case of `COc1ccc(S(=O)(=O)Nc2cccnc2Nc2ccc(O)cc2)cc1`, the cell viability activity is -63.9%.

Regarding `CC(C)NCCCn1c(Sc2cc3c(cc2I)OCO3)nc2c(N)ncnc21`, the cell viability activity is -87%.

For the molecule `C[C@H]1O[C@@H](O[C@H]2[C@@H](O)C[C@H](O[C@H]3[C@@H](O)C[C@H](O[C@H]4CC[C@@]5(C)[C@H](CC[C@@H]6[C@@H]5CC[C@]5(C)[C@@H](C7=CC(=O)OC7)CC[C@]65O)C4)O[C@@H]3C)O[C@@H]2C)C[C@H](O)[C@@H]1O`, the cell viability activity is -92.2%.

`Clc1ccc(C2(c3ccc(-c4cn[nH]c4)cc3)CCNCC2)cc1`: the cell viability activity was -71.5%.

As for `CCCCc1ccc2[nH]c(NC(=O)OC)nc2c1`, the cell viability activity is -66.1%.

For the molecule `COC(=O)C[C@](O)(CCCC(C)(C)O)C(=O)O[C@@H]1C(OC)=C[C@]23CCCN2CCc2cc4c(cc2[C@H]13)OCO4`, the cell viability activity was -92.7%.

For the molecule `COc1cc(N2CCC(N3CCN(C)CC3)CC2)ccc1Nc1ncc(Cl)c(Nc2ccccc2P(C)(C)=O)n1`, the cell viability activity was -82.9%.

With `CN(C)C(=O)CCSC(SCCC(=O)O)c1cccc(/C=C/c2ccc3ccc(Cl)cc3n2)c1` (stereo not given), the cell viability activity is -22.6%.

For `COc1c(C)c2c(c(O)c1C/C=C(\C)CCC(=O)O)C(=O)OC2`, the cell viability activity is -22.3%.

On to `Nc1ncnc2c1c(-c1cccc(OCc3ccccc3)c1)cn2C1CC(CN2CCCC2)C1` (stereo not given), for which the cell viability activity was -48%.

On to `Cc1nc(-c2cn3c(n2)-c2ccc(-c4cnn(C(C)(C)C(N)=O)c4)cc2OCC3)n(C(C)C)n1`, for which the cell viability activity is -53.2%.

For `COc1cc(OC)c(/C=C/S(=O)(=O)Cc2ccc(OC)c(OP(=O)(O)O)c2)c(OC)c1`, the cell viability activity is -26.7%.

Consider `CN1CCC(CNc2ccc3ncc(-c4cccc(OC(F)(F)F)c4)n3n2)CC1`, for which the cell viability activity was -53%.

In the case of `CNC(=O)c1ccccc1Nc1nc(Nc2ccc3c(c2OC)CCC[C@H](N2CCN(CCO)CC2)C3)ncc1Cl`, the cell viability activity is -89.4%.

Consider `CCN(CC)CCOCCOC(=O)C(CC)(CC)c1ccccc1`, for which the cell viability activity is -31%.

For the molecule `O=C1c2c(O)ccc(O)c2C(=O)c2c(NCCNCCO)ccc(NCCNCCO)c21`, the cell viability activity is -100%.

Consider `C/C(=N/Nc1nnc2c(n1)[nH]c1c(C)cccc12)c1ccccn1`, for which the cell viability activity is -87.6%.

Take `CCc1c(O)cc(O)c(C(=O)c2ccc(OCCN3CCOCC3)c(OC)c2)c1CC(=O)N(CCOC)CCOC`: the cell viability activity is -93%.

Consider `CN1CCN(CCOc2cc(OC3CCOCC3)c3c(Nc4c(Cl)ccc5c4OCO5)ncnc3c2)CC1`, for which the cell viability activity was -54.8%.

On to `Nc1ncnc2c1nc(Br)n2[C@@H]1O[C@@H]2COP(=O)(O)O[C@H]2[C@H]1O`, for which the cell viability activity was -26.8%.

On to `C[C@H](Nc1ncnc2nc[nH]c12)c1cc2cccc(Cl)c2c(=O)n1-c1ccccc1`, for which the cell viability activity was -24.4%.

Consider `C=CC(=O)Nc1cccc(Sc2nc(Nc3ccc(N4CCN(C)CC4)cc3)ncc2Cl)c1`, for which the cell viability activity is -59.9%.

Take `CCCCc1oc2ccccc2c1C(=O)c1cc(I)c(OCCN(CC)CC)c(I)c1`: the cell viability activity is -99.4%.

On to `COc1cc2c(cc1OC)-c1cc3nc4ccccc4nc3n1C(C)(C)C2`, for which the cell viability activity was -64.4%.

With `Cc1nc(C#Cc2ccnc(Cl)c2)c(C)n1-c1ccc(OC(F)(F)F)cc1`, the cell viability activity is -25.5%.

With `Nc1ccc2cc3ccc(N)cc3nc2c1`, the cell viability activity is -64.5%.

Regarding `Cc1nc(Nc2ncc(C(=O)Nc3c(C)cccc3Cl)s2)cc(N2CCN(CCO)CC2)n1`, the cell viability activity was -65.9%.

On to `Cc1nc(NC(=O)N2CCC[C@H]2C(N)=O)sc1-c1ccnc(C(C)(C)C(F)(F)F)c1`, for which the cell viability activity was -49.8%.

Take `Nc1nccc2c1ncn2[C@@H]1C=C(CO)[C@@H](O)[C@H]1O`: the cell viability activity is -41.6%.

Turning to `N[C@@H](Cn1ccc(=O)n(Cc2ccccc2C(=O)O)c1=O)C(=O)O`, the cell viability activity is -36.8%.

In the case of `CC(C)C[C@@H](C=O)NC(=O)[C@H](CC(C)C)NC(=O)[C@H](CC(C)C)NC(=O)OCc1ccccc1`, the cell viability activity is -96.9%.

For `CN(C)Cc1c(C(=O)NCCOc2ccc(C(=O)NO)cc2)oc2ccccc12`, the cell viability activity was -94.9%.

For `COc1cc2c(Nc3ccc(Cl)c(Cl)c3F)ncnc2cc1OC[C@@H]1C[C@@H]2CN(C)C[C@@H]2C1`, the cell viability activity is -90.6%.

With `COc1ncc(-c2ccc3nccc(-c4ccnnc4)c3c2)cc1NS(=O)(=O)c1ccc(F)cc1F`, the cell viability activity is -93.8%.

With `Cc1ccc(C(=O)Nc2ccc(CN3CCN(C)CC3)c(C(F)(F)F)c2)cc1C#Cc1cnc2[nH]ncc2c1`, the cell viability activity was -96.2%.

On to `Cc1cccc(/C=N/Nc2cc(N3CCOCC3)nc(OCCc3ccccn3)n2)c1`, for which the cell viability activity is -66%.
